In PubChem BioAssay:
The source made the active and inactive calls.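 How the source made its calls, unless noted: active means fluorescence slope higher than the sample average by over 3 SD (cut at about -0.22 in these data, passing the limit was not always enough); inactive means the rest.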

target: Voltage-gated potassium channel subunit beta-2 (Rattus norvegicus) (UniProt P62483); test: KvBeta enzyme negative modulators, primary screen, biochemical, NADPH fluorescence (AID 622); settings: recombinant KvBeta, 4-cyanobenzaldehyde reduction, at 10 µM, active compounds read high;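 further: slope of raw intensity against log time taken from 70 to 1610 s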
Sequence (P62483 whole entry, looked up): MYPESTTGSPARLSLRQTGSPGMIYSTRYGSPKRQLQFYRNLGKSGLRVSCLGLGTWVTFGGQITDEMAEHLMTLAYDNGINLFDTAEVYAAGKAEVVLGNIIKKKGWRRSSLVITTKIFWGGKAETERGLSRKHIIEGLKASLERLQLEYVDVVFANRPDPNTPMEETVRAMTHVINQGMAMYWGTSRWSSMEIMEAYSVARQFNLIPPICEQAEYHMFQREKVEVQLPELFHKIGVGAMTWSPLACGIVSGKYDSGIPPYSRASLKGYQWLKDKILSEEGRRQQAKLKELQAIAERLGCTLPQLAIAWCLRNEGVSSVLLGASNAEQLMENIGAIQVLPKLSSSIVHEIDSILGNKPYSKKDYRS

Fluorescence slope, active:
O=C(c1nc2n(n1)C(c1ccc(Cl)cc1)C=C(c1ccccc1)N2)N1CCOCC1 (stereo not given) -0.0865

Fluorescence slope, inactive:
Cc1ccc(S(=O)(=O)N2CCOCC2)cc1C(=O)Nc1ccc(-c2cn3ccsc3n2)cc1 -0.462, Cc1ccc(S(=O)(=O)NCCc2ccncc2)cc1 -0.578, O=C(NCc1ccco1)C1Cc2ccccc2CN1S(=O)(=O)c1ccccc1F (stereo not given) -0.591, Cc1ccccc1NC(=O)c1c(F)c(F)c(F)c(F)c1F -0.565, CC(C(=O)N1CC2(C)CC1CC(C)(C)C2)N1C(=O)c2ccccc2C1=O (stereo not given) -0.504, O=c1c2c3nc4ccccc4nc3n(CC3CCCO3)c2ncn1CCc1ccccc1 (stereo not given) -0.378, COC(=O)C1=C(C)NC(=O)C1(NC(=O)c1cccnc1)C(F)(F)F (stereo not given) -0.565, CCCn1c2ccccc2c2nnc(SCC(=O)OCC)nc21 -0.536, O=C(Nc1ccc(Cl)cc1C(=O)Nc1ccncc1)c1ccco1 -0.316, COCCOC(=O)C1=C(C)N=c2s/c(=C\c3cccs3)c(=O)n2C1c1cccs1 (stereo not given) -0.251, Cc1cc2ncc(C(=O)Nc3ccccc3)c(C)n2n1 -0.54, Cn1c(SC/C=C/c2ccccc2)nnc1-c1cnccn1 -0.572, CCn1c(=O)n(CC(=O)Nc2cc(OC)ccc2OC)c(=O)c2ccccc21 -0.564, CCOC(=O)COc1ccc(S(=O)(=O)N2CCc3ccccc3C2)cc1 -0.555, COc1cc(-c2c(C#N)c(N)nc3c2CCCC3)cc(OC)c1OC -0.534, O=C(OCc1cccs1)c1ccccc1NS(=O)(=O)c1ccc2c(c1)OCCO2 -0.626, O=C1NCCCc2c1no[n+]2[O-] -0.584, CCOC(=O)c1cc2oc(C)cc2n1CC(=O)OC1CCCCC1 -0.584, Cc1cccc(-n2ncc(C#N)c2N)c1 -0.482, CC(=O)c1cc(-c2ccccc2)n(CC(=O)N2CCC(N3CCCCC3)CC2)c1C -0.545, CN(C)S(=O)(=O)c1ccc(S(=O)(=O)Nc2ccc3c(c2)oc2ccccc23)cc1 -0.54, CCCCOC(=O)CSc1nc2c(cc1C#N)C(=O)CC(C)(C)C2 -0.447, Cc1ccc(S(=O)(=O)Cc2ccc(C(=O)NCCCN3CCN(C)CC3)o2)cc1 -0.517, Cc1onc(-c2c(Cl)cccc2Cl)c1C(=O)NCCCN1CCOCC1 -0.47, O=C(O)C1C2C=CC(O2)C1C(=O)NCc1ccc(Cl)cc1 (stereo not given) -0.531, CC(C)OC(=O)CSc1nnnn1-c1ccc2c(c1)OCCO2 -0.228, CCOC(=O)Cc1nn2c(=O)cc(C)nc2s1 -0.474, O=C(CSc1ncnc2sc3c(c12)CCCCC3)NCc1ccco1 -0.472, CCCn1c(SCC(=O)Nc2cc(C)on2)nc2c1c(=O)n(C)c(=O)n2C -0.551, O=C(CSc1ncnc2ccccc12)N1CCN(c2ccccc2)CC1 -0.47, Nc1ncnc2nc(SCCN3CCCCC3)[nH]c12 -0.545, CCN(CC)S(=O)(=O)N1CCC(C(=O)NCC2COc3ccccc3O2)CC1 (stereo not given) -0.494, Cc1cc(NC(=O)Cn2cnc3c2c(=O)n(C)c(=O)n3C)n(-c2ccccc2)n1 -0.33, O=C(CSc1nnc(Cn2cnc3ccccc32)o1)c1ccccc1 -0.464, N#Cc1cc2sc3nnc(-c4ccncc4)n3c2cc1C#N -0.529, COC(=O)C(C)Oc1ccc2c3c(c(=O)oc2c1)CCCCC3 (stereo not given) -0.496, COc1cccc(-c2cc(C(=O)Nc3cc(C)n(Cc4ccc(Cl)cc4)n3)no2)c1 -0.211, CCn1ncc(C2=NOC(C(=O)NCc3ccc(Cl)cc3)C2)c1C (stereo not given) -0.421, CCOC(=O)N1CCN(C(=O)CN(C)S(=O)(=O)c2ccc(OC)c(OC)c2)CC1 -0.614

target: Voltage-gated potassium channel subunit beta-2 (Rattus norvegicus) (UniProt P62483); test: KvBeta positive modulators, primary screen, biochemical, NADPH fluorescence (AID 623;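 active means NADPH fluorescence slope more negative than the mean of all samples by about 3 SD, 99.7% confidence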;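 further: fluorescence intensity change per second fitted from 20 to 320 s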); settings: Recombinant KvBeta, NADPH fluorescence decrease slope, 10 min; at 10 µM; active compounds read low

NADPH fluorescence slope, inactive:
Cc1ccc(S(=O)(=O)N2CCOCC2)cc1C(=O)Nc1ccc(-c2cn3ccsc3n2)cc1 -8.9e-06, Cc1ccc(S(=O)(=O)NCCc2ccncc2)cc1 -5.6e-05, O=C(NCc1ccco1)C1Cc2ccccc2CN1S(=O)(=O)c1ccccc1F (stereo not given) -1.7e-05, Cc1ccccc1NC(=O)c1c(F)c(F)c(F)c(F)c1F -8.2e-05, CC(C(=O)N1CC2(C)CC1CC(C)(C)C2)N1C(=O)c2ccccc2C1=O (stereo not given) -5.6e-05, O=c1c2c3nc4ccccc4nc3n(CC3CCCO3)c2ncn1CCc1ccccc1 (stereo not given) -1.1e-05, COC(=O)C1=C(C)NC(=O)C1(NC(=O)c1cccnc1)C(F)(F)F (stereo not given) -2.9e-05, CCCn1c2ccccc2c2nnc(SCC(=O)OCC)nc21 -7.3e-05, O=C(Nc1ccc(Cl)cc1C(=O)Nc1ccncc1)c1ccco1 -1.2e-05, COCCOC(=O)C1=C(C)N=c2s/c(=C\c3cccs3)c(=O)n2C1c1cccs1 (stereo not given) -1.4e-05, Cc1cc2ncc(C(=O)Nc3ccccc3)c(C)n2n1 -1.5e-05, Cn1c(SC/C=C/c2ccccc2)nnc1-c1cnccn1 2.7e-05, CCn1c(=O)n(CC(=O)Nc2cc(OC)ccc2OC)c(=O)c2ccccc21 -5.4e-05, CCOC(=O)COc1ccc(S(=O)(=O)N2CCc3ccccc3C2)cc1 -4.9e-05, COc1cc(-c2c(C#N)c(N)nc3c2CCCC3)cc(OC)c1OC -6.8e-05, O=C(OCc1cccs1)c1ccccc1NS(=O)(=O)c1ccc2c(c1)OCCO2 -2.4e-05, O=C1NCCCc2c1no[n+]2[O-] -6.4e-06, CCOC(=O)c1cc2oc(C)cc2n1CC(=O)OC1CCCCC1 -2.1e-06, Cc1cccc(-n2ncc(C#N)c2N)c1 -2.8e-06, CC(=O)c1cc(-c2ccccc2)n(CC(=O)N2CCC(N3CCCCC3)CC2)c1C -3.5e-05, CN(C)S(=O)(=O)c1ccc(S(=O)(=O)Nc2ccc3c(c2)oc2ccccc23)cc1 -5.2e-05, CCCCOC(=O)CSc1nc2c(cc1C#N)C(=O)CC(C)(C)C2 -0.000295, Cc1ccc(S(=O)(=O)Cc2ccc(C(=O)NCCCN3CCN(C)CC3)o2)cc1 1.7e-05, Cc1onc(-c2c(Cl)cccc2Cl)c1C(=O)NCCCN1CCOCC1 -2.9e-05, O=C(O)C1C2C=CC(O2)C1C(=O)NCc1ccc(Cl)cc1 (stereo not given) -3.3e-05, CC(C)OC(=O)CSc1nnnn1-c1ccc2c(c1)OCCO2 -3.6e-05, CCOC(=O)Cc1nn2c(=O)cc(C)nc2s1 0.000188, O=C(CSc1ncnc2sc3c(c12)CCCCC3)NCc1ccco1 -1.4e-05, CCCn1c(SCC(=O)Nc2cc(C)on2)nc2c1c(=O)n(C)c(=O)n2C -2.8e-05, O=C(CSc1ncnc2ccccc12)N1CCN(c2ccccc2)CC1 3.6e-05, Nc1ncnc2nc(SCCN3CCCCC3)[nH]c12 -3.4e-05, CCN(CC)S(=O)(=O)N1CCC(C(=O)NCC2COc3ccccc3O2)CC1 (stereo not given) 2.9e-05, Cc1cc(NC(=O)Cn2cnc3c2c(=O)n(C)c(=O)n3C)n(-c2ccccc2)n1 -8.3e-05, O=C(CSc1nnc(Cn2cnc3ccccc32)o1)c1ccccc1 -3.7e-05, O=C(c1nc2n(n1)C(c1ccc(Cl)cc1)C=C(c1ccccc1)N2)N1CCOCC1 (stereo not given) -1.6e-06, N#Cc1cc2sc3nnc(-c4ccncc4)n3c2cc1C#N 1.4e-05, COC(=O)C(C)Oc1ccc2c3c(c(=O)oc2c1)CCCCC3 (stereo not given) -1.7e-05, COc1cccc(-c2cc(C(=O)Nc3cc(C)n(Cc4ccc(Cl)cc4)n3)no2)c1 -2.5e-05, CCn1ncc(C2=NOC(C(=O)NCc3ccc(Cl)cc3)C2)c1C (stereo not given) 2.6e-05, CCOC(=O)N1CCN(C(=O)CN(C)S(=O)(=O)c2ccc(OC)c(OC)c2)CC1 -3.8e-05
